In all, about 310,000 compounds went through this assay and about 14,000 (4.5%) showed an effect of 50% or more. The effect is printed as a negative number. This is one part of a sample in which strong results are shown more often than they occur.
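Further: peak tail current of the secondary pulse compared with the same well before compound.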

The experiment deals with human ether-à-go-go-related gene (hERG) potassium channel (human, UniProt Q12809). The experiment is described as follows: primary screen, population patch clamp on CHO cells stably expressing hERG; higher = less effect of the substance.
Chain of human ether-à-go-go-related gene (hERG) potassium channel (Q12809 whole entry, looked up): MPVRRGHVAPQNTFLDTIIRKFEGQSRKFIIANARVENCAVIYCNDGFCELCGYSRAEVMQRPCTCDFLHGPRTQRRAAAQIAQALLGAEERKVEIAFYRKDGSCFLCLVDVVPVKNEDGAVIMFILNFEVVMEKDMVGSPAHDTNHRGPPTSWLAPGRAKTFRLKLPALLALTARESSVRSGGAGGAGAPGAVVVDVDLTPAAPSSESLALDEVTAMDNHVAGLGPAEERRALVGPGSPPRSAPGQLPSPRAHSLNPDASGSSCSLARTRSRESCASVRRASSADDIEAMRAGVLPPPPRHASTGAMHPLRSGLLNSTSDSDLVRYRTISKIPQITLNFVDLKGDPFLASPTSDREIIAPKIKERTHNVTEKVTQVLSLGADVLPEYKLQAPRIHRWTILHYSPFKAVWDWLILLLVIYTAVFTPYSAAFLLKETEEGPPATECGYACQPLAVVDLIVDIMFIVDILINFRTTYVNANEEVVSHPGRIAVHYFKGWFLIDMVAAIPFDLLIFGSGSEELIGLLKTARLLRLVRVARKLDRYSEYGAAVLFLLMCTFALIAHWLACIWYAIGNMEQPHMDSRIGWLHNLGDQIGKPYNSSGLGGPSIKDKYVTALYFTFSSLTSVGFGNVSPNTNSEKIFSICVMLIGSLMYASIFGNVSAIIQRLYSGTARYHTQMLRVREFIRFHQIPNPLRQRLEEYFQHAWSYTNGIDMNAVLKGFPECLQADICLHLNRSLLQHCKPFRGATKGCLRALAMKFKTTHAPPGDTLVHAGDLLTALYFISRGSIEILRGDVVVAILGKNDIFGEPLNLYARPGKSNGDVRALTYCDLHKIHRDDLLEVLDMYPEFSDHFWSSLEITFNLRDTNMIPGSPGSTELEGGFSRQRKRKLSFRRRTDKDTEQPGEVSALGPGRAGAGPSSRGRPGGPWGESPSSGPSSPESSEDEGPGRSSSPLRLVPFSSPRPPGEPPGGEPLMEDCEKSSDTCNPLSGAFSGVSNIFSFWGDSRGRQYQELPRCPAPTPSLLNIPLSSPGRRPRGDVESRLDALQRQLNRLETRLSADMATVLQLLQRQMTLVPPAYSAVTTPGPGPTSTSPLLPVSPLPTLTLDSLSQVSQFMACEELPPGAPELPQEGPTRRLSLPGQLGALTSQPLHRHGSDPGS
In the case of `CN1CCN(C2=Cc3ccc(Cl)cc3Sc3ccc(F)cc32)CC1.CS(=O)(=O)O.O`, the “hERG current change (%, negative = inhibition) at 10uM” value is on record as -14.8%.
Regarding `CC(C)Oc1ccc(C(CCNCc2ccc(O)cc2)c2ccccc2)cc1` (stereo not drawn), the “hERG current change (%, negative = inhibition) at 10uM” value is given as -58.7%.
For the compound `O=C(c1ccc(-c2ccccc2)c(F)c1)C1CCCN(CCO)C1` (stereo not drawn), the “hERG current change (%, negative = inhibition) at 10uM” value is -44.8%.
With `CCOc1ccc2nc(N3CCCC(C(=O)NCCCN4CCOCC4)C3)sc2c1` (stereo not drawn) the figure was -19.6%.
Regarding `CCC(=O)N1CCN(c2ccc(NC(=O)c3cc4ccccc4o3)cc2)CC1`, the “hERG current change (%, negative = inhibition) at 10uM” value is given as -23.3%.
With `Cn1ccs/c1=N\C(=O)Nc1cccc(Cl)c1` the figure was 0.433%.
Consider `Cc1ccnc(N2CCC(C(=O)NCc3ccc(F)cc3)CC2)n1`, for which the “hERG current change (%, negative = inhibition) at 10uM” value is listed as -12%.
For the compound `O=C(COC(=O)CCCC1=NS(=O)(=O)c2ccccc2N1)Nc1ccccc1`, the “hERG current change (%, negative = inhibition) at 10uM” value is listed as 24.7%.
Regarding `Cc1cc(Cl)c(OCCCNC2CCCC2)c(Br)c1.O=C(O)C(=O)O`, the “hERG current change (%, negative = inhibition) at 10uM” value is -56.9%.
Take `Cc1ccc(S(=O)(=O)CCC(=O)OCC(=O)N2c3ccccc3NC(=O)C2(C)C)cc1`: the “hERG current change (%, negative = inhibition) at 10uM” value is given as 14%.
Turning to `OC(CNCCc1ccc(Cl)cc1)COc1cc(Cl)ccc1Cl` (stereo not drawn), the “hERG current change (%, negative = inhibition) at 10uM” value is -56.6%.
With `COc1ccc(C(=O)N(Cc2ccccc2)c2ccc(C)cc2)cc1S(=O)(=O)N1CCOCC1` the figure was -67.7%.
With `Cc1c(C(C)(C)O)[nH]c2ccc(C#N)cc12` the figure was 26.4%; with `OCCC1CN(Cc2cccc(-n3cccn3)c2)CCN1Cc1ccccc1` (stereo not drawn), -44.8%; with `O=C(Cc1ccccc1)NCCc1c[nH]c2ccccc12.O=C(O)C(=O)O`, 16.4%.
As for `CC1(CCC(=O)N2CCCC(N3CCN(c4ccc(F)cc4)CC3)C2)CC1` (stereo not drawn), the “hERG current change (%, negative = inhibition) at 10uM” value is reported as -64.7%.
With `Cc1ccc(C2(CCNS(=O)(=O)c3ccc(C)cc3)CCOC(C(C)C)C2)cc1` (stereo not drawn) the figure was -53.5%.
With `CCC(=O)Nc1sc2c(c1C#N)CCCCC2` the figure was 0.0585%.
With `CCCCCOC(=O)Cc1c(O)c2ccccc2[nH]c1=O` the figure was 12.8%; with `Cc1noc(C)c1C(=O)NCCc1ccccc1`, 0.324%.
As to `Br.COc1ccccc1OCC(=O)NN1Cc2ccccc2C1=N`, the “hERG current change (%, negative = inhibition) at 10uM” value is 1.99%.
Consider `CCOC(=O)N1CCC(NC(=O)c2cc(S(=O)(=O)N3CCC4(CC3)OCCO4)ccc2F)CC1`, for which the “hERG current change (%, negative = inhibition) at 10uM” value is -6.9%.
With `O=C(C1CCCN(S(=O)(=O)c2cccc3cccnc23)C1)N1CCN(c2ccccc2F)CC1` (stereo not drawn) the figure was -75.5%; with `CN(C)CCCNC(=O)c1ccc(-c2ccccc2)cc1`, -36.7%.
Take `Cc1cccc(NC(=O)c2cc3c([nH]c4ccccc43)c(C)n2)c1C`: the “hERG current change (%, negative = inhibition) at 10uM” value came out at 11.6%.
In the case of `CC1(c2nnc(-c3ccncc3)o2)CC(c2c(Cl)cccc2Cl)=NO1` (stereo not drawn), the “hERG current change (%, negative = inhibition) at 10uM” value is recorded as -69.8%.
As for `CC(=O)c1c(O)cc(C)n(Nc2nc(C)cc(C)n2)c1=O`, the “hERG current change (%, negative = inhibition) at 10uM” value was 1.83%.
As for `CCC(=O)N1CCN(c2ccc(OC)cc2[N+](=O)[O-])CC1`, the “hERG current change (%, negative = inhibition) at 10uM” value was -19.5%.
On to `O=C(O)c1ccc(S(=O)(=O)c2ccc(Sc3ccc(C(=O)O)c(C(=O)O)c3)cc2)cc1`, for which the “hERG current change (%, negative = inhibition) at 10uM” value was 23.3%.
Consider `O=C(c1ccc(Cl)c(S(=O)(=O)N2CCCCC2)c1)N1CCCCC1`, for which the “hERG current change (%, negative = inhibition) at 10uM” value amounted to -31.7%.
Turning to `Cc1occc1C(=O)NNC(=O)c1nn(C)c(=O)c2ccccc12`, the “hERG current change (%, negative = inhibition) at 10uM” value is given as 8.46%.
Regarding `Cc1cc(F)ccc1NC(=O)CCCN(C)S(=O)(=O)c1ccc(F)cc1`, the “hERG current change (%, negative = inhibition) at 10uM” value is -5.3%.
On to `CCCCC(CC)C(=O)Nc1cc(C(=O)NCCC)ccc1N1CCC2(CC1)CC(c1ccccc1)=NO2` (stereo not drawn), for which the “hERG current change (%, negative = inhibition) at 10uM” value was -64.6%.
On to `CCN(CC)CC(=O)Nc1ccc(-c2nc3cc(NC(=O)CN(CC)CC)ccc3o2)cc1`, for which the “hERG current change (%, negative = inhibition) at 10uM” value was -18.1%.
With `COc1ccc(NC(=S)N2CCC(c3nc4ccc(Cl)cc4[nH]3)CC2)c(OC)c1`, the “hERG current change (%, negative = inhibition) at 10uM” value is reported as -42.6%.
Regarding `CC(C)(C)c1ccc(C(=O)C2CCCN(Cc3ccon3)C2)cc1` (stereo not drawn), the “hERG current change (%, negative = inhibition) at 10uM” value was -1.45%.
With `CN(C)CCn1c(=O)n(Cc2ccccc2)c(=O)c2c3c(sc21)CCCCC3` the figure was -3.31%; with `NCCNc1cc(N2CCCC2)ccc1[N+](=O)[O-]`, 4.66%; with `O=C(NCc1ccc(Cl)cc1)C(=O)NCC1OCCN1S(=O)(=O)c1ccc2c(c1)OCCO2` (stereo not drawn), -7.02%.
With `Cc1sc2ncnc(N3CCC(C(=O)NNC(=O)COc4ccc(Br)cc4)CC3)c2c1C` the figure was -68.5%; with `CCn1cc(S(=O)(=O)N2CCCC2)cn1`, 8.1%; with `CCOC(=O)N1CCC(NC(=O)c2cc(C(=O)Nc3ccc(S(=O)(=O)N4CCCCC4)cc3)ccc2CO)CC1`, 34.2%.
With `CN1CCN(c2ccc(N)c(N3CCN(C)CC3)c2)CC1` the figure was 13.4%; with `O=C(c1ccccc1)N1CCN(CCc2ccccc2)CC1`, -43.6%.
`COc1ccccc1NC(=O)c1sc(Cl)nc1C`: the “hERG current change (%, negative = inhibition) at 10uM” value is recorded as 2.93%.

These data come from paper PMC4336329 (PLoS ONE, 2015).
